# Measured values reported in PubChem BioAssay (NCATS).
# Several values for one entry are separate records, joined by “and”; a condition that tells them apart may be missing. Identical values can stand only once. Values without a mark were called inactive. Results filed as inconclusive are left out. A call without a number means that no potency is given here. Activity calls are given as the source filed them. Unless noted, calls follow the shape of the full dose curve.
# Assays:
# [1] = Cytotoxicity counterscreen for inhibitors of SARS-CoV-2 cell entry (AID 1645845); also: nearly all actives have a fitted effect of over 50% in size; also: potency is read from the fitted curve at half-maximal effect
# Method in brief: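 Expi293F/hACE2 cells seeded overnight; cpd pin-transferred in DMSO, 1 h preincubation, + media, 48 h 37 C 5% CO2; ATPLite 1step luminescence; normalized to cells and no cells.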
# [2] = biological target: Bile acid receptor (Homo sapiens) (UniProt Q96RI1); experiment: qHTS assay for small molecule agonists of farnesoid X receptor signaling (AID 588527); conditions: HEK293T FXR-UAS-bla, beta-lactamase ratio, 16 h; activation: active compounds read high
# Method in brief: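 Agonist-mode beta-lactamase reporter in GeneBLAzer FXR-UAS-bla HEK293T cells, titration up to 92 uM, 16 h exposure at 37 C, CCF4 fluorescence. Response scaled to DMSO (0%) and 100 uM chenodeoxycholic acid (100%), then Hill-fitted for EC50 and efficacy.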
# [3] = biological target: Peroxisome proliferator-activated receptor delta (Homo sapiens) (UniProt Q03181); experiment: qHTS assay for small molecule agonists of peroxisome proliferator-activated receptor delta signaling (AID 588534)
# Method in brief: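 Fluorescence from CCF4 substrate cleavage by beta-lactamase reporter, read 2 hrs at RT, measured agonist activity. Compounds were tested with 18 hrs exposure at 37 C. Concentration-response data fitted to Hill equation.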
# [4] = Primary qHTS for inhibitors of SARS-S pseudo-typed particle cell entry (AID 1479145); also: nearly all actives have a fitted effect of over 45% in size
# [5] = Primary qHTS for Huh7 cytotoxicity: counterscreen for inhibitors of MERS-S pseudotyped particle cell entry (AID 1479147); conditions: outcome: dose series up to 57.1 µM unless noted
# [6] = Primary qHTS for Vero E6 cytotoxicity: counterscreen for inhibitors of SARS-S pseudo-typed particle cell entry (AID 1479150); conditions: outcome: dose series up to 57.1 µM unless noted
# [7] = qHTS for inhibitors of Rabies Virus screened against the NCATS CANVASS Library (AID 1347402)
# [8] = Confirmatory qHTS for VERO E6 Cytotoxicity Assay: Counterscreen for SARS-CoV-2 CPE Assay (AID 1508605); also: potency is read from the fitted curve at half-maximal effect; nearly all actives have a fitted effect of over 60% in size
# [9] = Confirmatory qHTS for activators (rescue) of SARS-CoV-2 Cytopathic Effect (CPE) (AID 1508606); also: nearly all actives have a fitted effect of over 70% in size; also: potency is read from the fitted curve at half-maximal effect
# [10] = VSVG counterscreen qHTS to identify inhibitors of SARS-CoV-2 cell entry (AID 1645847); also: potency is read from the fitted curve at half-maximal effect; nearly all actives have a fitted effect of over 65% in size
# Method in brief: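 HEK293-ACE2 cells (Expi293F stably expressing human ACE2) were pretreated with compound for 1 h at 37 °C, then infected with MLV-based VSV-G pseudotyped particles for 48 h. Luciferase luminescence was normalized to VSV-G PP and bald PP wells.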
# [11] = qHTS for Inhibitors of the Functional Ribonucleoprotein Complex (vRNP) of Lassa (LASV) Arenavirus: LASV Primary Screen - GLuc reporter signal (AID 1347082; calls by dose curve; tested in HEK293 reporter line; also: nearly all actives have a fitted effect of over 60% in size)
# [12] = biological target: Nucleoprotein (Lymphocytic choriomeningitis virus (strain Armstrong)) (UniProt P09992); experiment: qHTS for Inhibitors of the Functional Ribonucleoprotein Complex (vRNP) of Lymphocytic Choriomeningitis Arenaviruses (LCMV): LCMV Primary Screen - GLuc reporter signal (AID 1347086); also: nearly all actives have a fitted effect of over 70% in size
# [13] = Inducers of the Endoplasmic Reticulum Stress Response (ERSR) in human glioma: Validation (AID 504836; active = well fitted curve in the direction sought with a large enough effect)
# Method in brief: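 Stably transfected U87-MG human glioma cells carrying a GRP78-based luminescent sensor were seeded at 1000 cells/well, pin-dosed with compounds and incubated 16 h. Luciferase reagent was then added, and end-point luminescence was read after 10 min at room temperature.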
# [14] = qHTS for Inhibitors of the Functional Ribonucleoprotein Complex (vRNP) of Lymphocytic Choriomeningitis Arenaviruses (LCMV): Viability assay - alamar blue signal for LCMV Primary Screen (AID 1347085; calls by dose curve; tested in HEK293 reporter line; also: nearly all actives have a fitted effect of over 80% in size; also: potency is read from the fitted curve at half-maximal effect)
# [15] = Primary qHTS to identify inhibitors of SARS-CoV-2 cell entry (AID 1645846); conditions: activity change, negative = inhibition: at 57.1 µM (top of the series) unless noted; also: nearly all actives have a fitted effect of over 45% in size
# Method in brief: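 Luminescence readout (Bright-Glo luciferase) 48 h after pseudoparticle addition. HEK293-ACE2 cells, 1500/well; compound pre-incubation 1 h; Normalized to spike PP and bald PP.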
# Chain of Nucleoprotein (Lymphocytic choriomeningitis virus (strain Armstrong)) (P09992 whole entry, looked up): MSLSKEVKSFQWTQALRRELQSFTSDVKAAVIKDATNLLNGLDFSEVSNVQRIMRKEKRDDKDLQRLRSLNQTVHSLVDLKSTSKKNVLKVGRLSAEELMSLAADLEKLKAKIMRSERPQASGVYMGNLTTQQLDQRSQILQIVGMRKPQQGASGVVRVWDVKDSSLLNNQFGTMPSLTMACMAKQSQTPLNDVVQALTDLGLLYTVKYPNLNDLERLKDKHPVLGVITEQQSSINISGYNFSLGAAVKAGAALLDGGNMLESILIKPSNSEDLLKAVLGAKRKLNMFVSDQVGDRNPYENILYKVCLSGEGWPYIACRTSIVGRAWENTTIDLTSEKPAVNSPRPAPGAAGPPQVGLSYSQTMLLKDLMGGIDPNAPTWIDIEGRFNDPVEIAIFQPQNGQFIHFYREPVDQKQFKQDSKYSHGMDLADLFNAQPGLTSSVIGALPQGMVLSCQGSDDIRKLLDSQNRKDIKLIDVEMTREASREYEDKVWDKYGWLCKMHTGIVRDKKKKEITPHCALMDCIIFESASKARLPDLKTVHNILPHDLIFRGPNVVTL
# Chain of Bile acid receptor (Homo sapiens) (Q96RI1 whole entry, looked up): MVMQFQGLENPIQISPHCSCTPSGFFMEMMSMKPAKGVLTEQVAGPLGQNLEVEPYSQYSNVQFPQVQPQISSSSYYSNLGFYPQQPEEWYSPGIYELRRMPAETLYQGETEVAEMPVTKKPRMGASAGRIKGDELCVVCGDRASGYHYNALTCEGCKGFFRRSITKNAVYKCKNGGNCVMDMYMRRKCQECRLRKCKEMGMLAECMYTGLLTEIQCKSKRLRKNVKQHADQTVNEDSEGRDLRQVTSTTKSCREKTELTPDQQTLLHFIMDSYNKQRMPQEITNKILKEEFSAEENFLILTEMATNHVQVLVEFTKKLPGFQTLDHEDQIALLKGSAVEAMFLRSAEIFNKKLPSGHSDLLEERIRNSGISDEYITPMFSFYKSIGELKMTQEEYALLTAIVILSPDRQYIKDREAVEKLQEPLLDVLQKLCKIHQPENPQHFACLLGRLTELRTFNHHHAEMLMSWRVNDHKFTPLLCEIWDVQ
# Chain of Peroxisome proliferator-activated receptor delta (Homo sapiens) (Q03181 whole entry, looked up): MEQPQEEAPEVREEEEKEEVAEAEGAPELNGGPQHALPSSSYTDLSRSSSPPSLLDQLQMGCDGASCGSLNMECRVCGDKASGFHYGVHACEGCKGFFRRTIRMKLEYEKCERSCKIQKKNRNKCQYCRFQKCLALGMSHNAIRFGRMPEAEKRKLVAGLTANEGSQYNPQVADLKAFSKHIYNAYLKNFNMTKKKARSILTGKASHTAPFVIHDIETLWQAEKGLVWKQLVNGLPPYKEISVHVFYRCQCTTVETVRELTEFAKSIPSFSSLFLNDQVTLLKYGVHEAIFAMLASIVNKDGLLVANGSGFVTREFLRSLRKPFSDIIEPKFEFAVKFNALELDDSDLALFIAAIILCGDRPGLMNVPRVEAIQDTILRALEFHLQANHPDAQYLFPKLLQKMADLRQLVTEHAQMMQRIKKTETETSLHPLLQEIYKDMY
smiles,measurement,setting,value
CCc1ccc(/C=C2/SC(=S)NC2=O)cc1,Potency,[1],10 µM (active)
O=C1c2c(O)cc(O)cc2OC(c2ccc(O)c(O)c2)C1O (stereo not given),Potency,[1],inactive
O=c1c(-c2ccc(O)cc2)coc2cc(O)ccc12,activation,[2],2% and 3.27%
same,Potency,[3],inactive
C[C@]12CC[C@@H]3c4ccc(O)cc4CC[C@H]3[C@@H]1CC[C@@H]2O,Potency,[3],inactive
same,Potency,[4],inactive
same,outcome,[5],inactive
same,outcome,[6],inactive
COc1c(O)cc(O)c2c(=O)cc(-c3ccccc3)oc12,outcome,[7],inactive
Cc1cccc(Nc2nc(-c3ccncc3)cs2)c1,Potency,[8],10 µM (active)
same,Potency,[9],0.794 µM (active)
Cn1cc(-c2ccncc2)c(-c2ccc(OCc3ccc4ccccc4n3)cc2)n1,Potency,[9],inactive
O=C(O)C1(Cc2cccc(Nc3nccs3)n2)CCC(Oc2cccc(Cl)c2F)CC1 (stereo not given),Potency,[10],12.1 µM (active)
O=c1[nH]c(=O)n([C@H]2C[C@@H](O)[C@@H](CO)O2)cc1C(F)(F)F,Potency,[11],inactive
same,Potency,[12],inactive
Nc1ncnc2c1nc(Br)n2C1OC2COP(=O)(O)O[C@@H]2C1O (stereo not given in full),outcome,[13],inactive
same,Potency,[11],inactive
same,Potency,[14],inactive
same,Potency,[12],inactive
CC(=O)O[C@@]12CO[C@@H]1C[C@H](O)[C@@]1(C)C(=O)[C@H](O)C3=C(C)[C@@H](OC(=O)[C@H](O)[C@@H](NC(=O)c4ccccc4)c4ccccc4)C[C@@](O)([C@@H](OC(=O)c4ccccc4)C12)C3(C)C (stereo not given in full),Potency,[11],inactive
same,Potency,[12],inactive
N#CC(c1ccnc(NCCc2cccnc2)n1)c1nc2ccccc2s1 (stereo not given),Potency,[11],inactive
same,Potency,[14],15.3 µM (active)
same,Potency,[1],inactive
same,Potency,[15],inactive
